Key:
Assay in all cases: log2 ratio of Biotin-Ahx-Ub-VS probe labelling (fragment/DMSO); higher = less target engagement (more negative = stronger competition), active = hit call of the paper (q ≤ 0.05, log2 ratio ≤ -1)
Conditions in all cases: compound concentration: 200 uM; treatment time: 3 h
USP34 = USP34 (UniProt Q70CQ2)
Outline: (§1)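 HEK293T lysate (495 µg per sample, in Tris/CHAPS/IGEPAL buffer with protease inhibitors) was exposed in triplicate for 3 h to fragment at 200 µM or to vehicle, then to Biotin-Ahx-Ub-VS at 0.5 µM final for 1 h. Labelled DUBs were enriched on NeutrAvidin, digested with LysC and trypsin, and analysed by diaPASEF LC-MS/MS. Spectronaut label-free quantities were normalised to the global median, and values are average log2 ratios of fragment over vehicle from an unpaired t-test. Only proteins with ≥2 unique peptides were used.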

USP36 = target: T1, USP36 (UniProt Q9P275)
T1 sequence (whole entry): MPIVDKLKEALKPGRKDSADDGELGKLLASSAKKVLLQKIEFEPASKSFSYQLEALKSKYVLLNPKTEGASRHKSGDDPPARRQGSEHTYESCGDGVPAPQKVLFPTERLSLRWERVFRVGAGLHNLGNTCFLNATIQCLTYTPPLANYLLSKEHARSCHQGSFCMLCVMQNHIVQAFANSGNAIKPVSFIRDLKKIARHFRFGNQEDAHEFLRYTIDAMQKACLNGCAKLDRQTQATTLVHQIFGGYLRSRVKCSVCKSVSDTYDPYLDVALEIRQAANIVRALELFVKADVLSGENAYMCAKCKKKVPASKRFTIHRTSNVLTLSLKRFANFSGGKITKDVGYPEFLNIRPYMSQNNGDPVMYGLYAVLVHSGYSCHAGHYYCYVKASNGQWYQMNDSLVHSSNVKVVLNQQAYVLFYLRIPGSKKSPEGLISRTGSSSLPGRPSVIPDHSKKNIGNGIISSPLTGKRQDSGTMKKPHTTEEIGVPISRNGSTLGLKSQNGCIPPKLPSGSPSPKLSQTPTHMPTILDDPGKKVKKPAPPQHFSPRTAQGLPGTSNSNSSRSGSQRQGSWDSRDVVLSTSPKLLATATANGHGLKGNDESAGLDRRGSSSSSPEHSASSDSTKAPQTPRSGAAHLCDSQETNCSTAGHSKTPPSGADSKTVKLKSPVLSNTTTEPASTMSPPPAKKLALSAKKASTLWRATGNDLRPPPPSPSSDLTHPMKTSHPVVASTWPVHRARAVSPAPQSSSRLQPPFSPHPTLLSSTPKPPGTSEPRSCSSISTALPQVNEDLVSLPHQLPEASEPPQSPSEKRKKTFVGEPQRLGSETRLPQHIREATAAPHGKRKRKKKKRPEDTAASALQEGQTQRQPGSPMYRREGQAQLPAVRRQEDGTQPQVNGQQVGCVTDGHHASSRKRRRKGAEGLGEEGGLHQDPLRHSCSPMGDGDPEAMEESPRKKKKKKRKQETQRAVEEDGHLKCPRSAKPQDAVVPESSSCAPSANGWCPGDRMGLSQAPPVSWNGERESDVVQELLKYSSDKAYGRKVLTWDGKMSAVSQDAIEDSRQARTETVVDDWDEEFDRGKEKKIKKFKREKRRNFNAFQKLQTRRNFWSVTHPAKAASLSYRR
Outline: as §1

USP38 = target: T2, USP38 (UniProt Q8NB14)
T2 sequence (whole entry): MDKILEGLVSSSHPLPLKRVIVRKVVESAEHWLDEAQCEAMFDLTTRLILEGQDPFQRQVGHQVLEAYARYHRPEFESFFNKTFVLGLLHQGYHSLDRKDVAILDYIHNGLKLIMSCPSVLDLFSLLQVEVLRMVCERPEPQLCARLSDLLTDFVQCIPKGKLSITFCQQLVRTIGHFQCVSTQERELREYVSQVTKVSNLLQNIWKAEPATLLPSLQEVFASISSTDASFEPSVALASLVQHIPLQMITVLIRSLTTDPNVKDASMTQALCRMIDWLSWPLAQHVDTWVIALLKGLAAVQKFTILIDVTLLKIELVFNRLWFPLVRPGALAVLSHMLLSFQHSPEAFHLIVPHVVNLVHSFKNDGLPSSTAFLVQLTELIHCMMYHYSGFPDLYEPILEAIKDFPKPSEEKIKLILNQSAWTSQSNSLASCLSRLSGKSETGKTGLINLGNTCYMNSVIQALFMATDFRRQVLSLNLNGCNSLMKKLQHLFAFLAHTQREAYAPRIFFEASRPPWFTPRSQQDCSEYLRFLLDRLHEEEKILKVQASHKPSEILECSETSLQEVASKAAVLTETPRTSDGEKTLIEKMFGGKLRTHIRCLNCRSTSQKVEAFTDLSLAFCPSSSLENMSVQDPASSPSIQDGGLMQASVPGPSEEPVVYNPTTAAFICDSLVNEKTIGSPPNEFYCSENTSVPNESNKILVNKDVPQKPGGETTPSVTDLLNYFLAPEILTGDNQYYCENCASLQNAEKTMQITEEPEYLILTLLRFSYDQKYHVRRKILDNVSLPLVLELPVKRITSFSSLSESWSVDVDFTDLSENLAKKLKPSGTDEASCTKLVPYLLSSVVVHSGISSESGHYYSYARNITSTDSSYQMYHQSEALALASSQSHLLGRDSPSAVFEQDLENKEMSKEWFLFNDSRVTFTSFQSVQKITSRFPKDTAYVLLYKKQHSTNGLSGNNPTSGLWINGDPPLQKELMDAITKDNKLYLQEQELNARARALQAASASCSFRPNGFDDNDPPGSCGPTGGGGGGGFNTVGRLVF
Outline: as §1

USP39 = target: T3, USP39 (UniProt Q53GS9)
T3 sequence (whole entry): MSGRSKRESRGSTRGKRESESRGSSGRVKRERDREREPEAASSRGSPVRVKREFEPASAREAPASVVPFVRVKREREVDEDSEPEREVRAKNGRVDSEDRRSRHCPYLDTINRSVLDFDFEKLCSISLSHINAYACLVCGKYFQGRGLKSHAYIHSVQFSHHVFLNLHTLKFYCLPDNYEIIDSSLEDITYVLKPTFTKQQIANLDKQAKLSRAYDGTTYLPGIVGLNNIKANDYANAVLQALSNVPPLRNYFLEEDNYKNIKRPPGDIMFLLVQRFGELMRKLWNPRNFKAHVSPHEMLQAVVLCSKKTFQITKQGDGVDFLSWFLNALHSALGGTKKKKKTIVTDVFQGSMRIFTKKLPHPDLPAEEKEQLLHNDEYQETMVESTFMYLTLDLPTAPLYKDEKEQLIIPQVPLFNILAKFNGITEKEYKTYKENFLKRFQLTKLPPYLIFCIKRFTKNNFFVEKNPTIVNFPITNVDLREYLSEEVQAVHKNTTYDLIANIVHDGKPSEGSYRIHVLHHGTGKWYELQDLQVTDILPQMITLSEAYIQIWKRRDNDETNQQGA
Outline: as §1

USP4 = target: T4, USP4 (UniProt Q13107)
T4 sequence (whole entry): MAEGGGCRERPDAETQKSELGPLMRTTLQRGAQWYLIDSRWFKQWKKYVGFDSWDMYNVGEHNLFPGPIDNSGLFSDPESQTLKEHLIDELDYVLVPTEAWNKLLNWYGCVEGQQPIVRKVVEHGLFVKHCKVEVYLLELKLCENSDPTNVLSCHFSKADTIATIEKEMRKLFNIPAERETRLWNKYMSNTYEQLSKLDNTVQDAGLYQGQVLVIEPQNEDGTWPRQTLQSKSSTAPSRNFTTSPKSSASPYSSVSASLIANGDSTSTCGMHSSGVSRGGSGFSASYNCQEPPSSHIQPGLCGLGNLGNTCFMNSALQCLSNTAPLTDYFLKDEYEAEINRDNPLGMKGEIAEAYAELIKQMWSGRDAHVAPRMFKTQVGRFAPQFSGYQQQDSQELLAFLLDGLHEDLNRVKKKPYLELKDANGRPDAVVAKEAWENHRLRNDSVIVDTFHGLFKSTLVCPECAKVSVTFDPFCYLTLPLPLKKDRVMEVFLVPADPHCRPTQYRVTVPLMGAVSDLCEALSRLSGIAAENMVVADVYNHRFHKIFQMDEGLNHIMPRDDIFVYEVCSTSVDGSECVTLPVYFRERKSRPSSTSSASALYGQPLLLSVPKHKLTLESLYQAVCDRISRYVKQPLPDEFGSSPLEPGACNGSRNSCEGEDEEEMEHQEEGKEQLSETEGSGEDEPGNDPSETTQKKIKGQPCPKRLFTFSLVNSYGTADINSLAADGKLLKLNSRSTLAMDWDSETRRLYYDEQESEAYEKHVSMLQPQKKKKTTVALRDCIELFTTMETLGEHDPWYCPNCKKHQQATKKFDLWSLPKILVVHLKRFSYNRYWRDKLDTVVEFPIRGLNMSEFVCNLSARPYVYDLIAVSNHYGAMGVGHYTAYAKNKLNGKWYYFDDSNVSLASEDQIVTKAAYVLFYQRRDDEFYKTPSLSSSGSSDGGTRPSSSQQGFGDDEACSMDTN
Outline: as §1

Measured: log2 ratio of Biotin-Ahx-Ub-VS probe labelling

USP34, sequence (Q70CQ2 whole entry, the tested form may be a part): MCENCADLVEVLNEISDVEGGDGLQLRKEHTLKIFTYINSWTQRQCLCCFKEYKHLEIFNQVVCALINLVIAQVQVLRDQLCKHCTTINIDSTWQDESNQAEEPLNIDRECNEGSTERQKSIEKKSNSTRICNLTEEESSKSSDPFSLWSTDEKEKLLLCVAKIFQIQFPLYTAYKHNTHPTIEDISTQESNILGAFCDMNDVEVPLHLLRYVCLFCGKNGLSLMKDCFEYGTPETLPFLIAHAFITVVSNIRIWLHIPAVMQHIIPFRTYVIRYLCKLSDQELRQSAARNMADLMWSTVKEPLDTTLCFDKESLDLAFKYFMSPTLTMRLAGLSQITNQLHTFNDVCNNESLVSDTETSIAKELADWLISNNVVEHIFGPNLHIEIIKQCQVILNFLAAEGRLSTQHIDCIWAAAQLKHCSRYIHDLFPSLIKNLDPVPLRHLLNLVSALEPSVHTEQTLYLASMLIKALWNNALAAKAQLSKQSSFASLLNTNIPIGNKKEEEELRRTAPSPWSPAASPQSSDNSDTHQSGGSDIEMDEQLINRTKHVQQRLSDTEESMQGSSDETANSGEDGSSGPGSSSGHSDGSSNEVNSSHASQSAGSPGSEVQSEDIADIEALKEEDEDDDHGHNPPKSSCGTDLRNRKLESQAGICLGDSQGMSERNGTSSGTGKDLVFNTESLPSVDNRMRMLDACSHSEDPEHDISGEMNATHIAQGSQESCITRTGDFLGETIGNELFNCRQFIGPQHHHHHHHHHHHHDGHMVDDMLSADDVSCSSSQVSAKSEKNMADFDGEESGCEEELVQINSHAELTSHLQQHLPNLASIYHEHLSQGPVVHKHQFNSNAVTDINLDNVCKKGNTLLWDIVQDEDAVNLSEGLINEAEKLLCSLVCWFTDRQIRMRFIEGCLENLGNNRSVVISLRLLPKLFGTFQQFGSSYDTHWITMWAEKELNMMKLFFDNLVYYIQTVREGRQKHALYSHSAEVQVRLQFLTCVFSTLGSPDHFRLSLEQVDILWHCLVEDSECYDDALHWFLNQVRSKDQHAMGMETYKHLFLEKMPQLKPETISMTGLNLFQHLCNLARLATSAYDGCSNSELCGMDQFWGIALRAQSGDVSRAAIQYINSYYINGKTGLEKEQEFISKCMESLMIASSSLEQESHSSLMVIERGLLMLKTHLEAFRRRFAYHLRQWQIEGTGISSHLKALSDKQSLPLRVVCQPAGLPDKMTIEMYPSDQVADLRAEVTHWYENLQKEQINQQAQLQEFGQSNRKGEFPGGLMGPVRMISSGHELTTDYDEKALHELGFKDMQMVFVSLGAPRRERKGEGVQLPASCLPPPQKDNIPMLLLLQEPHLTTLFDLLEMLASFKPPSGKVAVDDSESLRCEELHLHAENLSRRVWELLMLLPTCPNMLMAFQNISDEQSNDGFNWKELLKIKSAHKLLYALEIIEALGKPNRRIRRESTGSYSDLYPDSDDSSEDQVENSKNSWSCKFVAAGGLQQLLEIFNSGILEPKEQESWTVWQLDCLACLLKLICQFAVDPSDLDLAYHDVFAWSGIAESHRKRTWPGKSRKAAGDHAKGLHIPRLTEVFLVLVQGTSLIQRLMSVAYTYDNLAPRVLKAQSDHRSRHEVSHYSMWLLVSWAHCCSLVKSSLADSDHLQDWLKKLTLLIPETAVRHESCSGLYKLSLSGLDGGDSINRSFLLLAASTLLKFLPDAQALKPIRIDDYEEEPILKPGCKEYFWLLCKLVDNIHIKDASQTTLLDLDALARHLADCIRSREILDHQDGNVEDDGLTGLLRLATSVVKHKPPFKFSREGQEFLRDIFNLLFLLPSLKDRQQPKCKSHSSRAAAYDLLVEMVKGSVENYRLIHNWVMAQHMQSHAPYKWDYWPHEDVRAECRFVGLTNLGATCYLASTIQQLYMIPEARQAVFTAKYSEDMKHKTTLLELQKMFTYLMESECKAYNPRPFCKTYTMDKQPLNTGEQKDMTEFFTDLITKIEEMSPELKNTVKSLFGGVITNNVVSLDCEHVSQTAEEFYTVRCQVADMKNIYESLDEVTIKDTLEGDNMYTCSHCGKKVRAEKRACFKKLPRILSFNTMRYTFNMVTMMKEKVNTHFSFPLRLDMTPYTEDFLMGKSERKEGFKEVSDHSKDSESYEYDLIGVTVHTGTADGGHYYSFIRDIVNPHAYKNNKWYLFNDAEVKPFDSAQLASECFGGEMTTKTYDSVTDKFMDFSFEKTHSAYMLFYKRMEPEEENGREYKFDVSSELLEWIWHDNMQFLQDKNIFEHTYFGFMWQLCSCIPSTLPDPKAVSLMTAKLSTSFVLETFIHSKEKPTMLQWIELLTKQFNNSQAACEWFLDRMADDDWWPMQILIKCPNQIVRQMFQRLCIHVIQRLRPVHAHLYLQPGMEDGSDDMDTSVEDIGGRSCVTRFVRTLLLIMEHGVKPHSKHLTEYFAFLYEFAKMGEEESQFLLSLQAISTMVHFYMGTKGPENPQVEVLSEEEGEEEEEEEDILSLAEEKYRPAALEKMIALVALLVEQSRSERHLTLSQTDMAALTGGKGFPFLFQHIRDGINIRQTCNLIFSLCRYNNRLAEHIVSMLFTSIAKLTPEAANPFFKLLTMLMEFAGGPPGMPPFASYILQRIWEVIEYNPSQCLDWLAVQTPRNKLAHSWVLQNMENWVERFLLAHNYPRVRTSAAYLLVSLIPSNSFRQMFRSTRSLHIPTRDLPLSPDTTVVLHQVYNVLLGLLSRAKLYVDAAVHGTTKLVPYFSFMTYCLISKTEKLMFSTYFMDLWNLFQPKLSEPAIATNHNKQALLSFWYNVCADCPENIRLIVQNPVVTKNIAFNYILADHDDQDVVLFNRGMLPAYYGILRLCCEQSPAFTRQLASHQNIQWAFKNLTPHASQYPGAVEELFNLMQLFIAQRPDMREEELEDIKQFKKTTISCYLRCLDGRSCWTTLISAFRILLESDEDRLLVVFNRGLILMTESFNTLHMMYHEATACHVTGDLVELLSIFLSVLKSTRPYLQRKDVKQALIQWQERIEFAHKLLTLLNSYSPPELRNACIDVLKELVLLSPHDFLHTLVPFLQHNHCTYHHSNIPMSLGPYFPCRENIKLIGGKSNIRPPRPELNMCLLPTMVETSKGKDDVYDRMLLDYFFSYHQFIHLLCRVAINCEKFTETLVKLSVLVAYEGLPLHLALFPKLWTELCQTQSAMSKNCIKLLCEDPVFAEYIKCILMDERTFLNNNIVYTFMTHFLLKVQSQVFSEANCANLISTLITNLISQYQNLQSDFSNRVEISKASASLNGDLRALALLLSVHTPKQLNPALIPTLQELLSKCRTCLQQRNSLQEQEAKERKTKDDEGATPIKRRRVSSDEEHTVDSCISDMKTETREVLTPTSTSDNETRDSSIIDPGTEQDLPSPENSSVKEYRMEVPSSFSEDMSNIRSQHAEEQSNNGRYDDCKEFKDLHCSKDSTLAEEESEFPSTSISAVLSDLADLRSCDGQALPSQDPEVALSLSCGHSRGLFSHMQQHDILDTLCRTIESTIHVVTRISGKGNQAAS

O=C(CCl)Nc1nc(-c2cccs2)cs1
inactive: USP34 -0.754 | USP36 -0.271 | USP38 -0.092 | USP39 0.197 | USP4 -0.0279
